High-throughput results as filed in PubChem.
A selection: hits, their analogues and other compounds. The true share with any hit is near 8.1%.
ELG1 DNA repair: inhibitors of ELG1-dependent DNA repair in HEK293T cells. HEK293T ELG1-luciferase reporter, luminescence, 16 h; DNA damage induced by 5-fluorouridine. Potency, µM (titrated, usually from 46.1 µM), inactives show at the highest dose activity change, negative = inhibition, actives largely listed as inhibitors. 2.3% of 330,000 active. AID 504467; also: % is scaled to controls: 0 for no effect and ±100 for the full control effect; nearly all actives have a fitted effect of over 55% in size
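DMSO vehicle served as the neutral condition. Each well held 2,000 cells given 5-fluorouridine plus compound; after 16 hr at 37 °C/5% CO2, ONE-Glo was added and luciferase measured 30 min later.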
SW480 rereplic: induces DNA re-replication in SW480 colon adenocarcinoma cells; 1.8% of 340,000 active; SW480 DNA re-replication, Hoechst DNA content imaging, 48 h; AID 624297; Potency, µM (highest dose often 46.1 µM), for inactives: top-dose re-replication activation, hits mostly activators; also: % of control where 0% means no effect; nearly all actives have a fitted effect of over 55% in size
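Readout is total intensity of Hoechst-stained nuclei, excited at 405 nm and collected at 500-530 nm. Compound treatment lasted 48 hr at 37 C in 5% CO2 before staining.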
MCF10A rereplic: inducers of DNA re-replication in MCF 10A breast cells. MCF 10A DNA re-replication, Hoechst nuclear intensity, 48 h. Potency, µM (series often up to 46.1 µM), inactives show at the highest dose activity, positive = re-replication, hits mostly activators. 2.9% of 350,000 active. AID 624296; also: % of control where 0% means no effect; nearly all actives have a fitted effect of over 50% in size
KB-3-1 tox: KB-3-1 parental cell cytotoxicity | Potency, µM (highest dose often 46.1 µM), usual class: cytotoxic | AID 1347075 | 1.4% of 400,000 active | KB-3-1 viability, CellTiter-Glo ATP luminescence, 72 h; also: % is scaled to controls: 0 for no effect and ±100 for the full control effect; nearly all actives have a fitted effect of over 60% in size
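Using CellTiter-Glo luminescence, growth of non-resistant KB-3-1 adenocarcinoma cells is assessed 72 h after pin-tool compound addition at 37 °C. Normalized responses across the concentration series yield fitted curves.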
KB-V1 MDR tox: KB-V1 MDR subline cytotoxicity. Potency, µM (doses to about 46.1 µM), usual class: cytotoxic. 3.4% of 400,000 active. KB-V1 MDR cells viability, CellTiter-Glo, 72 h. AID 1347076; also: % is scaled to controls: 0 for no effect and ±100 for the full control effect; nearly all actives have a fitted effect of over 60% in size
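qHTS viability screen in drug-selected KB-V1 MDR cells: 72 h compound treatment at 37 degrees C, ATP luminescence end point.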
An asterisk follows results filed as active. Calls follow the shape of the dose curve; as a rule, active = well fitted curve in the direction sought with a large enough effect; inconclusive = small, poorly fitted or top-dose-only effect, or another doubt; inactive = no such curve, though single readings can be large; an effect the other way counts as inactive or inconclusive. Potency is read from the fitted curve at half-maximal effect.

For Cc1ccccc1NC1=C/C(=N\S(=O)(=O)c2cccs2)c2ccccc2C1=O the results were ELG1 DNA repair 3.7µM*, SW480 rereplic 4.1µM*, MCF10A rereplic inconclusive, KB-3-1 tox inconclusive and KB-V1 MDR tox 7.3µM*.
Screening CSc1nc2cc(S(=O)(=O)N3CCCCC3)ccc2s1 returned ELG1 DNA repair -28%, SW480 rereplic 10%, MCF10A rereplic 7%, KB-3-1 tox inconclusive and KB-V1 MDR tox 15µM*.
Screening O=c1ccc2cc(S(=O)(=O)NCc3ccc(Br)cc3)ccc2[nH]1 returned KB-3-1 tox inactive and KB-V1 MDR tox inactive.
For COc1ccc(C(C)=O)cc1Cn1c(C)c(C(=O)NCC(C)C)sc1=O the results were KB-3-1 tox inactive and KB-V1 MDR tox inconclusive.
COc1ccc(N(C)S(=O)(=O)c2cccc(C(=O)Nc3nc4ccccc4[nH]3)c2)cc1 was read as ELG1 DNA repair inconclusive, SW480 rereplic inconclusive, MCF10A rereplic inconclusive, KB-3-1 tox inconclusive and KB-V1 MDR tox 16µM*.
Cc1ccc(C)c(Cn2nc(-c3ccccc3)ccc2=O)c1 was read as ELG1 DNA repair inconclusive, SW480 rereplic inconclusive, MCF10A rereplic 15%, KB-3-1 tox inactive and KB-V1 MDR tox inactive.
For O=C(O)CCCN1C(=O)/C(=C/c2cn(-c3ccccc3)nc2-c2cccs2)SC1=S the results were ELG1 DNA repair -20%, SW480 rereplic -49%, MCF10A rereplic inconclusive, KB-3-1 tox inactive and KB-V1 MDR tox inconclusive.
Screening Cc1c(-c2ccc(Br)cc2)nc2ccccn12 returned ELG1 DNA repair inconclusive, SW480 rereplic -4%, MCF10A rereplic inconclusive, KB-3-1 tox inactive and KB-V1 MDR tox 21µM*.
Screening N=c1oc2ccc3ccccc3c2cc1C(N)=S returned ELG1 DNA repair 0%, SW480 rereplic inconclusive, MCF10A rereplic 12µM*, KB-3-1 tox inactive and KB-V1 MDR tox inactive.
CCNc1cc(N2CCN(S(=O)(=O)c3ccc4c(c3)CCCC4)CC2)ccc1[N+](=O)[O-] was read as ELG1 DNA repair 13%, SW480 rereplic 3%, MCF10A rereplic 18%, KB-3-1 tox inactive and KB-V1 MDR tox 1.5µM*.
c1ccc(-c2nnc3sc(CN4CCc5ccccc54)cn23)cc1 was read as ELG1 DNA repair -6%, SW480 rereplic 0%, MCF10A rereplic -2%, KB-3-1 tox 21µM* and KB-V1 MDR tox inconclusive.
CC(C)(C)n1ncc2c(=O)n(CC(=O)OCc3ccccc3)cnc21 was read as ELG1 DNA repair inconclusive, SW480 rereplic -8%, MCF10A rereplic 10%, KB-3-1 tox inactive and KB-V1 MDR tox inactive.
Oc1cccc2ccc(/C=C/c3ccccc3Br)nc12 was read as ELG1 DNA repair inconclusive, SW480 rereplic 6.5µM*, MCF10A rereplic inconclusive, KB-3-1 tox inconclusive and KB-V1 MDR tox inconclusive.
CC(C)(C)OC(=O)N1CCC(NC(=O)c2nc[nH]c2C(=O)NC2CCN(C(=O)OC(C)(C)C)CC2)CC1 was read as ELG1 DNA repair inconclusive, SW480 rereplic 31%, MCF10A rereplic inconclusive, KB-3-1 tox inactive and KB-V1 MDR tox inconclusive.
Screening CNC(=S)N/N=C/c1cccc(OCc2ccccc2F)c1 returned ELG1 DNA repair inconclusive, SW480 rereplic -5%, MCF10A rereplic 16%, KB-3-1 tox inconclusive and KB-V1 MDR tox inconclusive.
For CCOC(=O)c1nnc(-c2ccc(C)cc2)nc1Sc1ccccc1Cl the results were ELG1 DNA repair 0%, SW480 rereplic -4%, MCF10A rereplic 7.3µM*, KB-3-1 tox inconclusive and KB-V1 MDR tox inactive.
For CCc1ccc(OCCOCC(O)CN2CCN(Cc3ccc(Cl)cc3)CC2)cc1 (configuration not stated) the results were ELG1 DNA repair -17%, SW480 rereplic inconclusive, MCF10A rereplic 15µM*, KB-3-1 tox inconclusive and KB-V1 MDR tox inactive.
`O=C(O)c1ccc(C=C(c2nc3ccccc3s2)c2nc3ccccc3s2)cc1` gave ELG1 DNA repair -1%, SW480 rereplic 6%, MCF10A rereplic 18µM*, KB-3-1 tox inconclusive and KB-V1 MDR tox inconclusive.
